This is a sample that favours compounds with a hit; in the whole collection about 5.3% have one here.
VACV mCherry inh = inhibitors of vaccinia virus infection (mCherry reporter signal). Vaccinia virus mCherry reporter infection, fluorescence. Potency, µM (top dose mostly 36.5 µM), for the others: at the top dose activity change, negative = inhibition, most hits filed as inhibitors. 0.63% of 310,000 active; calls by dose curve; tested in A549 cells; further: nearly all actives have a fitted effect of over 35% in size
VACV Venus inh = inhibitors of vaccinia virus (Venus reporter). 0.46% of 330,000 active. Vaccinia virus Venus reporter expression, fluorescence. Potency, µM (top dose mostly 36.5 µM), without a hit: at the top dose activity change, negative = inhibition, usual class: inhibitors; calls by dose curve; tested in A549 cells; further: nearly all actives have a fitted effect of over 30% in size
LASV entry inh = blocks Lassa virus binding to or entry into cells; 1.2% of 300,000 active; Potency, µM (top dose mostly 37.9 µM), for the others: top-dose activity change, negative = inhibition, hits mostly inhibitors; Lassa virus pseudotype entry inhibition, cell reporter; calls by dose curve; tested in HEK293 cells; further: nearly all actives have a fitted effect of over 50% in size
MARV entry inh = Marburg virus entry inhibition; Marburg virus pseudotyped entry inhibition, cell reporter; Potency, µM (highest dose often 37.8 µM), for inactives: at the top dose activity change, negative = inhibition, usual class: inhibitors; 1.8% of 300,000 active; calls by dose curve; tested in HEK293 cells
HCV inhibitor = blocks hepatitis C virus. 3.4% of 340,000 active. Potency, µM (series often up to 41.8 µM), for the others: at the top dose activity change, negative = inhibition, usual class: inhibitors. Huh7.5.1 HCVcc-Cre infection, luciferase reporter, 44 h. AID 651820; active means well fitted inhibition curve with a large enough effect; inconclusive means small, poorly fitted or top-dose-only effect, or another doubt; inactive means no such curve, though single readings can be large or run the other way
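After 44 h co-culture of compound, cells and HCVcc-Cre (~0.5 moi), substrate is added for 15 min at room temperature and luciferase measured over 15 sec. Cells were seeded at 1,000/well and pre-cultured 4 h.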
FMDV antiviral = antivirals against foot and mouth disease virus | FMDV antiviral cell-based qHTS | Potency, µM (top dose mostly 57.9 µM), inactives show top-dose activity change, negative = inhibition, actives largely listed as inhibitors | 1.2% of 410,000 active | AID 1159524; calls by dose curve; tested in HEK293T cells; further: read-out not given here; nearly all actives have a fitted effect of over 45% in size
* marks the source's active call; other numbers are inactive results; i = inactive; u = inconclusive; x = no result given; [ ] = another dose, or the depositor's remark. On the % scale 0 is the no-effect control and ±100 the full control effect; potency means the concentration at half of the fitted maximal effect.

SMILES	VACV mCherry inh	VACV Venus inh	LASV entry inh	MARV entry inh	HCV inhibitor	FMDV antiviral
O=C(NCc1ccccc1F)c1ccc2ccccc2n1	i	-11%	u	4%[46.1 µM]	0%	60%
Cc1c(C(=O)Nc2ccc3nc(N4CCOCC4)sc3c2)oc2ccccc12	x	x	x	x	11µM*	u
Cc1ccc(S(=O)(=O)N2CCN(c3nc(-c4cccs4)nc4ccccc34)CC2)cc1	-6%	-13%	x	x	x	-31%
C=C(C)COc1ccc(-c2[nH]ncc2Oc2cccc(OC)c2)c(O)c1	u	u	1.6µM*	-30%	u	23%
Cc1ccc2[nH]c(=O)c(C(c3nnnn3Cc3ccccc3)N3CCc4ccccc43)cc2c1 (centres undefined)	x	x	u	10µM*	32µM*	-10%
CCN(CC)c1ccc(/C=C(/C#N)c2nc3ccccc3[nH]2)c(OC(C)C)c1	x	x	x	-3%	2µM*	33%
CC1CN(CCCCSc2ccccc2)CC(C)O1 (centres undefined)	x	x	x	x	9%	2%
O=C1C(C(=O)N(c2ccccc2)C2CCCCC2)C=NC2SCCN12 (centres undefined)	x	x	x	16%	x	x
Cc1ccc2cccc(OCCCOc3ccccc3F)c2n1	x	x	x	x	10µM*	33%
CCN(CC)CCCCCCCCOC(=O)c1cc(OC)c(OC)c(OC)c1	u	u	u	23µM*	0.56µM*	-8%
CCCOc1ccc2cc(-c3ccccn3)c(=O)oc2c1	i	-18%	2.8µM*	1.8µM*	-22%	10µM*
NC(=O)c1nsc(C(=O)N(c2ccc3c(c2)OCCO3)C(C(=O)NCC2CCCO2)c2ccc(F)cc2)c1N (centres undefined)	-13%	3%	u	u	u	10%
CCCCCCCC/C=C\CCCCCCCC(=O)NCCc1ccc(O)c(O)c1	-17%	-26%	9.2µM*	4.5µM*	u	u
C#CCOCCOCCOCCNc1nc(N2CCN(C(=O)CCCCCCCCCCNC(=O)[C@@H](CCSC)n3cc(CCO)nn3)CC2)nc(N2CCN(C(=O)CCCCCCCCCCNC(=O)[C@H]([C@@H](C)CC)n3cc(CCCCCN)nn3)CC2)n1	-18%	10µM*	x	x	u	u
CCc1cc2c(nc1CC)CCN(CCC(C)=NO[C@@H](C)c1cn([C@H](CO)Cc3ccccc3)nn1)C2	x	x	x	-27%[14.2 µM]	x	x
Cc1ccc(OCCCCN2CCC(C)CC2)c(Br)c1	i	-15%	u	15µM*	u	-10%
O=C(c1ccco1)N1CCN(C(=O)c2ccc(-c3cccc(C(F)(F)F)c3)o2)CC1	-12%	-8%	5µM*	u	-19%	-16%
NC(=S)NN=C1CCC(C2CCCCC2)CC1 (centres undefined)	-27%	-7%	-20%[46.1 µM]	u	u	-18%
Cc1ccccc1CCN(C(=O)c1csnn1)C(C(=O)NC1CCCC1)c1ccncc1 (centres undefined)	-14%	-18%	u	-23%[46.1 µM]	12%	-2%
CCOc1ccc(C(=O)Nc2cccc(OCc3cc(=O)n4cc(C)sc4n3)c2)cc1	-5%	3%	22%[46.1 µM]	6%[46.1 µM]	x	0%
O=C(Nc1ccc(S(=O)(=O)Nc2ccc(F)cc2)cc1)c1ccc(CN2CCOCC2)cc1	-15%	-35%	u	u	1µM*	u
CCC(=NCc1ccco1)c1c(O)n(C2CCCCC2)c(=O)[nH]c1=O	x	x	3.7µM*	-2%	-2%	u
Cc1cc(-c2ccc(C)c(S(=O)(=O)NCC3CCN(Cc4cccc(F)c4)CC3)c2)on1	x	x	x	x	u	17%
COc1ccc(C2c3c4c(n(C)c3CCN2C)CCN(C)C4c2ccc(OC)cc2)cc1 (centres undefined)	x	x	u	u	13µM*	7%
COc1ccc(OC)c(C(=O)N2CCOc3ccc(C(C)(O)CN(C)C)cc3C2)c1 (centres undefined)	-11%	-6%	x	x	x	0%
SMILES	VACV mCherry inh	VACV Venus inh	LASV entry inh	MARV entry inh	HCV inhibitor	FMDV antiviral
COc1ccc(CCNC(=O)C(=O)NCC2CCCN2S(=O)(=O)c2ccccc2)cc1OC (centres undefined)	-29%	-24%	u	u	u	22µM*
Cc1c(C(=O)Nc2ccc(Oc3ccccc3)cc2)sc2nc3n(c(=O)c12)CCC3	x	u	u	u	6.3µM*	u
Cc1ccc(-c2nc(CS(=O)CC(=O)NCCN3CCCC3)c(C)o2)cc1 (centres undefined)	-12%	-8%	x	-1%	-24%	-1%
CCOc1ccccc1NC(=O)Nc1cccc(C(C)=O)c1	x	x	23%	-2%	7.1µM*	-11%
COc1cc2ccccc2cc1C(=O)Nc1cccnc1	-30%	-26%	-3%	u	32µM*	63%
COc1cccc(CNC(=O)COc2cc3c(c4oc(=O)cc(C)c24)CCC(C)(C)O3)c1	-6%	-2%	x	x	1.4µM*	u
Cc1cc(C)n(C(=O)/C(C#N)=N\Nc2ccccc2[N+](=O)[O-])n1	-7%	-9%	1%	-17%[46.1 µM]	14%	14%
O=C(Nc1cccc(-c2nc3ccccc3s2)c1)c1cc(-n2cnnc2)ccc1Cl	x	x	x	x	13µM*	2%
CN1C(=O)/C(=C/c2coc3ccc(O)cc3c2=O)SC1=S	x	x	x	x	5%	37%
N#Cc1ccc(C(=O)NNC(=O)c2cccc(S(=O)(=O)N3CCOCC3)c2)cc1	-21%	-15%	-1%	23%	11%	-13%
CC[N+](C)(C)CC/C=C1/c2ccccc2Sc2ccc(Cl)cc21	i	-5%	8%	-20%[14.2 µM]	-13%	-8%
OC1(c2ccc(Br)cc2)CN(c2ccccc2)C2=[N+]1CCS2 (centres undefined)	-23%	-11%	u	u	u	u
CC[C@H](C)[C@@H](CN[C@H](C)CNC)NCCC(c1ccccc1)c1ccccc1	u	u	x	x	u	-25%
CCN(CC)CCNc1ncnc2c1[nH]c1ccc(OC)cc12	x	x	x	-3%	x	x
COC(=O)c1cn([C@@H]2C[C@@H](C(=O)N3CCCCCC3)N(Cc3cc4ccccc4s3)C2)nn1	-7%	-8%	x	x	x	2%
CCN1CCN(C(=O)c2sc3ncnc(NCC4CCCO4)c3c2C)CC1 (centres undefined)	-10%	-4%	x	x	x	-9%
O=C(N/N=C/c1ccc(C(F)(F)F)cc1)c1ccncc1	-15%	-19%	-1%	-9%	-13%	34%
CCOc1ccc2c(c1)C(C)=CC(C)(C)N2S(=O)(=O)c1ccc(NC(C)=O)cc1	x	x	x	x	u	10%
CCCCCn1c(=O)[nH]c2cc(C(=O)N3CCN(Cc4ccc5c(c4)OCO5)CC3)ccc2c1=O	-15%	u	u	u	2.8µM*	u
CCCCNCC(=O)Nc1sc(C)c(C)c1C(=O)OCC	-5%	-1%	-2%	-15%	11µM*	-5%
O=C(NC(=S)Nc1ccccc1N1CCCCC1)c1ccccc1	u	-23%	x	x	11µM*	u
C=CCc1ccccc1OCC(O)CNC(C)C (centres undefined)	0%	-11%	2%	18µM*	u	-21%
CC(=O)OC1COC(OC(C)=O)CO1 (centres undefined)	-2%	3%	21%[46.1 µM]	u	12%	8%
CCOC(=O)C1(CCOc2ccccc2)CCN(Cc2cc(OC)c(O)c(OC)c2)CC1	x	x	x	x	-24%	u
COc1cc(CNCc2ccccn2)ccc1OCc1c(Cl)cccc1Cl	-26%	-26%	u	u	11µM*	0%
O=C(O)c1cccc2c1C(=O)c1ccccc1-2	i	3%	12%	4%[46.1 µM]	21%	0%

Screening data (PubChem BioAssay)
